# Compound activity: PubChem, Broad Institute
# Tgondii IFNg: inhibitors of Toxoplasma gondii growth with IFN-gamma | activity change, negative = inhibition, % (concentration not given with the values) | 69,000 tested, 3.8% active | Toxoplasma gondii growth in IFN-gamma-treated host cells; stronger effect = lower value | AID 1259416; in the data active = activity change below about -70%, passing the limit was not always enough;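 also: host cells are HeLa cells infected with Toxoplasma gondii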
# Numbers stand for hits; – = inactive; ! = repeats disagree. The entries come from a sample that favours hits as a whole.
SMILES,Tgondii IFNg
N#Cc1ccc(N2CC3(CCN(C(=O)c4cnccn4)C3)CC2=O)cc1 (centres undefined),–
COCC(NC(=O)c1ccccc1N1CCOCC1)c1ccnn1C (centres undefined),–
O=C1c2ccc(-c3ccccc3)cc2C(=O)N1C1c2ccccc2Oc2ccccc21,–
COc1cc(NC(=O)Nc2ccc(OC(F)(F)F)cc2)cc(C(F)(F)F)c1,-96
CCOCC1c2c(cnn2C)CCN1C(=O)Cc1ccsc1 (centres undefined),–
CCCNC(=O)N(C)C[C@@H]1Oc2cc(C#C[C@@H](C)O)ccc2S(=O)(=O)N([C@H](C)CO)C[C@@H]1C,–
CSc1cccc(NC(=O)c2nc(Nc3ccccc3)c3ccccc3n2)c1,–
CCC1CN(C(=O)c2coc3ccccc23)CCC(=O)N1Cc1ccccc1 (centres undefined),–
CCOC(=O)c1ccc(NC(=O)NCC(c2cccnc2)c2cn(CC)c3ccccc23)cc1 (centres undefined),-101.8
COc1ccc(C(=O)/C=C/c2ccc(OC(=O)c3cc(OC)c(OC)c(OC)c3)cc2)cc1,–
CCCN(CCC)CCCNC(=O)C1=C(C)C(=O)OC12CCN(CC)CC2,–
CCc1ccccc1NC(=O)N1CCc2nc(-c3cccc(OC)c3)sc2C1,–
Cc1ccc(CNC(=O)c2nc(Nc3ccccc3)c3ccccc3n2)cc1,–
O=S(=O)(NCc1ccc(-c2csnn2)cc1)c1ccc(F)c(Cl)c1,–
CS(=O)(=O)n1nc(-c2cccnc2)nc1NCc1ccc(Cl)cc1,–
CC(=O)OC12CC3CC(C1)CC(C(=O)NCC1CCCN(C)C1)(C3)C2 (centres undefined),–
Cc1nc(-c2ccc(F)cc2)sc1CCNC(=O)c1cccc(F)c1,–
COc1ccc(-n2c(Cc3ccccc3)nnc2SCC(=O)c2ccccc2)cc1,–
CCn1c(CN2CC[C@@H](c3sccc3C)[C@H](O)C2)nc2ccccc21,–
O=C1CCC(C(=O)Nc2cccc(-c3nc4ccccc4s3)c2)=NN1,–
CC(C)(C)C(=O)N1CCN(c2ccc(C(F)(F)F)cn2)CC1,–
Cc1ccc(-c2nc(C)c(CCNC(=O)C(=O)Nc3ccccc3Cl)s2)cc1,–
COc1ccc(-c2nc(Cn3nnc(-c4nc(-c5ccc(F)cc5)no4)c3C)c(C)o2)cc1,–
CC(=O)N1CCCCCC1Cc1c(C(=O)NC(C)C)sc2ccccc12 (centres undefined),–
COc1cccc(-c2ccc3nc(C4CCN(CC5CC5)CC4)nn3c2)c1,–
SMILES,Tgondii IFNg
CCN1C(=O)CCc2cc(NC(=O)CC(C)C)ccc21,–
Cc1nc(-c2cccc(F)c2)sc1CCNC(=O)c1ccc(F)cc1,–
O=C(NCCN1CCC(O)(c2ccc(F)cc2)CC1)c1c(F)cccc1F,–
O=C(CC1NC(=O)N(C2CCCCC2)C1=O)Nc1ccccc1CN1CCCCC1 (centres undefined),–
COc1ccc(S(=O)(=O)NCCc2sc(-c3ccc(OC)c(OC)c3)nc2C)cc1C,–
CCCCCCCc1ccc(C(=O)NC(=S)Nc2cc(C)on2)cc1,-92
Cc1ccc(Sc2ccc(C(=O)c3ccccc3)cc2)cc1,-78
CCc1cccc(NC(=O)CN2CCC3(CC2)N=C(c2cccc(F)c2)C(=O)N3)c1,–
O=c1[nH]c2ccccc2c2oc(-c3ccccc3)nc12,–
O=C(Nc1cnn(Cc2cccc(F)c2)c1)c1cnc(-c2ccc(Cl)cc2)nc1,–
O[C@H]1C[C@@H]2CN(Cc3cccc4c3oc3ccccc34)C[C@@H]2C[C@@H]1O,–
CC(C)OC(=O)CSc1nnc(-c2ccc(O)cc2)n1C,–
Cc1ccc(S(=O)(=O)NCC(c2cccnc2)c2cn(C)c3ccccc23)cc1C (centres undefined),–
CO[C@H]1CN(C)C(=O)c2cc(NC(=O)c3nc4ccccc4s3)ccc2OC[C@H](C)NC[C@H]1C,-111
CN1CCN(CCCN(C)CC(C)(C)c2ccc(Cl)cc2)CC1,–
FC(F)(F)c1ccc(-c2nnc(-c3ccc4nccnc4c3)o2)cc1,–
Cc1nc(C(F)(F)F)ccc1C(=O)Nc1ccc(S(N)(=O)=O)cc1,–
Cc1ccc(-c2cc(O)c3c(c2)CN(C(=O)Nc2ccccc2)CCO3)s1,–
Cc1cccc(C)c1NC(=O)c1c(O)c2ccccc2n(-c2ccccc2)c1=O,-104.9
Cc1nc(-c2ccc(S(C)(=O)=O)cc2)cc(C2CCNCC2)n1,–
Cc1c(C(=O)NCCCOc2ccccc2F)n(C)c2ccc(Cl)cc12,–
Nc1nc(C2CCN(C(=O)CCc3ccccc3)CC2)ccc1C(=O)NCc1ccccc1,–
CCOc1ccc(S(=O)(=O)Nc2ccc3c(c2)CCC(=O)N3CC(C)C)cc1,–
CCCCCCSc1nsc(NC(C)=O)n1,–
Cc1cc(C(=O)N2CCC(O)(CN(C)C)C2)sc1-c1ccccc1 (centres undefined),–
SMILES,Tgondii IFNg
CCCc1cc(=O)oc2cc(OS(=O)(=O)c3ccc(Cl)cc3)ccc12,–
COc1ccc(-c2nc(C)c(CCNS(=O)(=O)c3cccs3)s2)cc1OC,–
COc1ccc(-c2nc(NCCCN3CCN(Cc4ccccc4)CC3)c3ccccc3n2)cc1,–
CCN1CCN(Cc2ccc(NC(=O)CN3C(=O)CCc4cc(Br)ccc43)cc2)CC1,-92
S=c1sc2ccccc2n1CCn1c(=S)sc2ccccc21,–
CCc1nc(OCC(=O)Nc2cc(Cl)ccc2Cl)c2ccccc2n1,–
O=C1CSC(c2ccccc2)N1Nc1nc(N2CCOCC2)nc(N2CCOCC2)n1 (centres undefined),–
CCOCC12CCCOC1CCN(Cc1ccc(C)s1)C2 (centres undefined),-88
CN1CCCC(CN2c3ccccc3Sc3ccccc32)C1 (centres undefined),–
O=C(NCc1cc(F)cc(F)c1)c1c(O)c2cccnc2n(-c2ccccc2)c1=O,-91.0
Cn1nccc1C(=O)C1CCN(C(=O)c2ccc3c(c2)OCCO3)CC1,–
COc1ccc(-c2cc3c(C)nc(N)nc3n(C3CCC(OCCO)CC3)c2=O)cn1 (centres undefined),-83
Clc1ccc2c(c1)N=C(N1CCNCC1)c1ccccc1N2,–
COc1ccc(C2c3[nH]c4ccccc4c3CCN2C(=O)c2ccncc2)cc1 (centres undefined),–
Cc1nc(Nc2ncc(C(=O)Nc3c(C)cccc3Cl)s2)cc(N2CCN(CCO)CC2)n1,-77
CCCc1[nH]ncc1C(=O)N1CCCC(c2[nH]ncc2-c2ccc(F)cc2)C1 (centres undefined),–
O=C(CCC1Nc2c3ccccc3nc(=S)n2C1=O)NCc1cccnc1 (centres undefined),–
CC1CCN(c2ncnc3c2cnn3CC(=O)Nc2ccc3c(c2)OCCO3)CC1,–
Cc1ccc2[nH]c3c(c2c1)CN(C)CC3,–
Cc1c(Nc2nc3nonc3nc2Nc2cccc(Cl)c2)c(=O)n(-c2ccccc2)n1C,–
Cc1ccc(S(=O)(=O)N(C)Cc2nc(-c3ccccc3C)oc2C)c(C)c1,–
Cc1nc(N2CCCC2)nc2c1CCN(c1ncc(F)cn1)CC2,-86
Cc1ccc(-c2nnc(-c3nc(NCCCN4CCc5ccccc5C4)c4ccccc4n3)o2)cc1,-118
